Laboratory results as given in ChEMBL document CHEMBL4513216, “Probing the Open Global Health Chemical Diversity Library for Multistage-Active Starting Points for Next-Generation Antimalarials” (ACS Infect Dis, 2020).
The whole screen tested about 69,000 compounds, of which about 8,600 (12%) showed an effect of 50% or more. Only a selection was taken, and strong results are over-represented in it overall.

Test system: Plasmodium berghei
Assay: Screen against P. berghei liver stage (PbLuc), transformed with Luciferase, at 10uM
Format: functional, HepG2
Conditions: tested at 10 uM

First: COc1cccc2[nH]c(C(=O)N3CCNCC3C(N)=O)cc12 (configuration not stated)
Second: Cc1cccc(C(=O)N2CCCCC2c2[nH]ncc2S(C)(=O)=O)c1 (configuration not stated)
The INHIBITION of the first is higher: 12.285% for the first, 4.08% for the second.

Compared with `CCN(CC)C(CNC(=O)c1c(C)noc1C(C)C)c1ccsc1` (configuration not stated), `CC(=O)NCc1noc2c1CN(Cc1ccsc1)CC2` is higher in INHIBITION: 33.7% for the first, 64.5% for the second.

Compared with `CC1=Nc2c(c(=O)[nH]n2C2CCCCC2)C(c2cccnc2)S1` (configuration not stated), `Cn1cc(NC(=O)N2CCCC2c2cccnc2)ccc1=O` (configuration not stated) is lower in INHIBITION: 14.2% for the first, -72.2% for the second.

Going from `CCOCCN1CCN(Cc2nc(C3CC3)no2)CC1CC` (configuration not stated) to `CCOCCN1CCN(Cc2nc(C)no2)CC1CC` (configuration not stated), the INHIBITION rises from 38.7% to 54.4%.

Going from `CCN1CCN(Cc2nc(CC(C)C)no2)CC1` to `CC(C)Cc1noc(CN2CCN(CCO)CC2)n1`, the INHIBITION rises from 16.45% to 48.9%.

Going from `CC(C)Cc1noc(CN2CCN(CCOc3ccc(Cl)cc3)CC2)n1` to `CCOCCN1CCN(Cc2nc(CC(C)C)no2)CC1`, the INHIBITION falls from 79.9% to 53.575%.

First: CC(C)Cc1noc(CN2CCCN(C(=O)c3ccccc3Cl)CC2)n1
Second: CC(C)Cc1noc(CN2CCCN(C(=O)c3cccc(Cl)c3)CC2)n1
The INHIBITION of the first is lower: 37.2% for the first, 68.3% for the second.

First: CC(C)Cc1noc(CN2CCN(S(C)(=O)=O)CC2)n1
Second: CC(C)Cc1noc(CN2CCN(c3nccs3)CC2)n1
The INHIBITION of the first is higher: 32.78% for the first, -22.6% for the second.

Going from `CC(C)Cc1noc(CN2CCN(C(=O)c3cccc(F)c3)CC2)n1` to `OC(CN1CCN(Cc2nc(C3CC3)no2)CC1)c1ccccc1` (configuration not stated), the INHIBITION falls from -29.9% to -45.9%.

Going from `CCN1CCN(Cc2nc(C)no2)CC1` to `CCOCCN1CCN(Cc2nnc(C3CC3)o2)CC1`, the INHIBITION rises from 0.818% to 12.6%.

Going from `CN(C)C(=O)CN1C(=O)CO[C@@H]2CN(c3ccccn3)C[C@H]21` to `Cc1ccc(CN2C[C@H]3OC(=O)N(Cc4ccccn4)[C@H]3C2)o1`, the INHIBITION rises from 21.7% to 22.9%.

Compared with `CCOc1c(F)cccc1C(=O)N(C)CCc1ccccn1`, `O=C(NCCn1ccc(-c2ccccn2)n1)c1ccncc1` is higher in INHIBITION: 24.7% for the first, 31.2% for the second.

Compared with `O=C(NC1CCCC1)c1ccc(C2CCCNC2)nc1` (configuration not stated), `O=C(CCn1c(C(F)(F)F)cc2cccnc21)NC1CCCC1` is higher in INHIBITION: -17.7% for the first, 8.72% for the second.

Compared with `CC(=O)NCCc1cc2nc(-c3ccncc3)ccn2n1`, `Cc1nnsc1C(=O)NCCn1ccc(-c2ccncc2)n1` is higher in INHIBITION: 14.105% for the first, 61.5% for the second.

First: Cc1noc(C)c1CN1CCc2cnn(C)c2C1COCC1CC1 (configuration not stated)
Second: Cc1noc(C)c1CC(=O)N1CCC(c2ccn3nccc3n2)CC1
The INHIBITION of the first is higher: 23.3% for the first, -27.8% for the second.

First: CCC[C@@H]1CN(c2cncc(C(=O)N3CCOCC3)n2)C[C@H]1N(C)C
Second: CN1CCC(C(=O)NCCC2CN(c3cnn(C)c(=O)c3)CCO2)CC1 (configuration not stated)
The INHIBITION of the first is lower: -31.7% for the first, 23.6% for the second.

Going from `Cc1nc(CNC(=O)N(CCCO)C2CCc3ccccc32)oc1C` (configuration not stated) to `Nc1cc(CCCNC(=O)NC2CCCC2)nn1-c1ccccc1`, the INHIBITION falls from 21.6% to -26.2%.

First: CCOCCN1CCN(Cc2nnc(C3CC3)o2)CC1C (configuration not stated)
Second: CCOCCN1CCN(Cc2nnc(C3CC3)o2)CC1CC (configuration not stated)
The INHIBITION of the first is higher: 74.2% for the first, 0% for the second.

First: O=C(CCc1ccc(-n2cnnn2)cc1)Nc1nncs1
Second: O=C(NCCn1ccc(-c2ccncc2)n1)c1ccncc1
The INHIBITION of the first is higher: 40.6% for the first, 26.4% for the second.

Going from `O=C(Cc1ccc2c(c1)CCO2)N1CCN(c2ccccn2)CC1` to `O=C(N1CCCC1)N1CCc2onc(COc3cccnc3)c2C1`, the INHIBITION rises from -13.5% to 20.6%.

Compared with `N#CCCn1nc(C(F)(F)F)c2c1CCCC2`, `N#CCCn1nc(C(F)(F)F)c2c1CCC2` is higher in INHIBITION: 42.6% for the first, 57.5% for the second.

Compared with `NCCCn1nc(C(F)(F)F)c2c1CCC2`, `CCN(CC)CCCNc1nc(C)nc2c1CCN(C)C2` is lower in INHIBITION: 27.8% for the first, 5.185% for the second.

Going from `Cc1nccn1C1CCCN(C(=O)c2cccc(-n3cccc3)c2)C1` (configuration not stated) to `Cc1cccc(NC(=O)[C@@H]2CCCN2Cc2ccccc2C#N)n1`, the INHIBITION falls from 43.2% to 0.342%.

Compared with `O=S(=O)(NCc1ccc(S(=O)(=O)N2CCCC2)s1)c1cc(Cl)cc(Cl)c1`, `CCc1ccc(S(=O)(=O)NCC2CCN(c3cnccn3)CC2)s1` is higher in INHIBITION: 40.6% for the first, 83% for the second.

Compared with `COc1ccc(-n2ncc3c2NC(=O)CSC3C(C)C)cc1` (configuration not stated), `CC(C)C1SCC(=O)Nc2c1cnn2-c1ccc(Cl)cc1` (configuration not stated) is higher in INHIBITION: 5.51% for the first, 78% for the second.

Compared with `CC(C)C1SCC(=O)Nc2c1cnn2-c1ccc(F)cc1` (configuration not stated), `CC(C)CCn1c(=O)[nH]c2cn(-c3ccc(F)cc3)c(=O)n21` is lower in INHIBITION: 8.99% for the first, -15% for the second.

Going from `CCn1cc2[nH]c(OC)c(CNC(=O)C3CCS(=O)(=O)CC3)cc-2c1=O` to `CN1C(=O)CCc2cc(NC(=O)C3CC(=O)N(CC4CC4)C3)ccc21` (configuration not stated), the INHIBITION rises from -21.8% to -5.57%.

Going from `O=C1O[C@@H]2CN(Cc3cc4ccccc4o3)C[C@@H]2N1Cc1ccccn1` to `O=C1O[C@@H]2CN(Cc3cc4ccccc4s3)C[C@@H]2N1Cc1ccccn1`, the INHIBITION falls from 55% to 36.5%.

Going from `Cc1ccc(-c2cnnc(N3CCCC3c3nonc3C)n2)o1` (configuration not stated) to `COc1cc2c(nn1)CCN(Cc1nnc(Cc3ccccc3)o1)C2`, the INHIBITION rises from 5.67% to 88.5%.

Going from `Cc1cccc(-c2noc(CN3CCCCC3Cn3cncn3)n2)c1` (configuration not stated) to `c1ccc(Cc2nc(CN3CCCC3Cn3cncn3)cs2)cc1` (configuration not stated), the INHIBITION rises from 9.14% to 23.5%.

Compared with `Cc1cccc(NC(=O)[C@@H]2CCCN2CC(=O)N2CCCCCC2)n1`, `Cc1cccc(NC(=O)[C@@H]2CCCN2CC(=O)Nc2ccccc2)n1` is higher in INHIBITION: -3.83% for the first, 76.5% for the second.

Compared with `CC(C)(C)Oc1ccc(NCC(=O)NCc2ccco2)cc1`, `CCc1cc(=O)n(CCNC(=O)Nc2ccc(OC(F)(F)F)cc2)cn1` is higher in INHIBITION: 16.1% for the first, 28% for the second.

Going from `CCCN(CCC)c1ncc(S(=O)(=O)c2ccc(C)cc2)c(N)n1` to `CCCN(CCC)c1ncc(S(=O)(=O)c2cccc(C)c2)c(N)n1`, the INHIBITION falls from 20.4% to 6.29%.

First: CCCN(CCC)c1ncc(S(=O)(=O)c2ccccc2)c(N)n1
Second: CCc1nnc2n1CCN(Cc1ncc(-c3ccccc3)o1)C2
The INHIBITION of the first is higher: 52.4% for the first, 9.665% for the second.

Compared with `COc1ccnc(N(C)Cc2ccccc2OC(F)(F)F)n1`, `CN(Cc1ccccc1OC(F)(F)F)C(=O)C1CC1` is higher in INHIBITION: 15.2% for the first, 82.7% for the second.

Going from `CN(Cc1ccccc1OC(F)(F)F)C(=O)C1CCCN(C(N)=O)C1` (configuration not stated) to `O=C(NCCn1ccc(-c2ccccn2)n1)C1CC1`, the INHIBITION rises from -116% to -30%.

First: COCC1CC2(CCN(Cc3ccccn3)CC2)CN1c1ncccn1 (configuration not stated)
Second: CS(=O)(=O)N1CC[C@H]2OCC[C@@]2(C(=O)NCCc2ccccn2)C1
The INHIBITION of the first is lower: 8.67% for the first, 38.5% for the second.

Compared with `O=C1OCCCN1Cc1nc(-c2ccc(N3CCCCC3)cc2)no1`, `O=C1NCCCN1Cc1nc(-c2ccc(N3CCCCC3)cc2)no1` is lower in INHIBITION: 55.5% for the first, 26.4% for the second.

First: O=C1OCCCN1Cc1nc(-c2ccncc2)no1
Second: O=C(NCCn1ccc(-c2ccncc2)n1)c1ccc2c(c1)OCO2
The INHIBITION of the first is lower: 36.5% for the first, 64.5% for the second.

Going from `Cc1ccc2[nH]c(=O)cc(C(=O)N[C@@H]3C[C@@H](CO)N(C)C3)c2c1` to `Cc1ccc(NCC2(O)CCNCC2)cc1C`, the INHIBITION falls from 46.7% to 23.1%.

First: O=C(CSC1=NS(=O)(=O)c2cc(F)ccc2N1)Nc1ccc(Cl)c(Cl)c1
Second: O=C(CSC1=NS(=O)(=O)c2cc(F)ccc2N1)Nc1cccc(Cl)c1
The INHIBITION of the first is higher: 57.3% for the first, 16.6% for the second.

Going from `O=C(CSC1=NS(=O)(=O)c2cc(F)ccc2N1)Nc1ccc(Cl)cc1` to `OC1(CNc2ccc(F)cc2)CCNCC1`, the INHIBITION rises from 3.52% to 6.29%.

First: COc1cc2c(nn1)CCN(Cc1ncc(C(C)(C)C)o1)C2
Second: COc1cc2c(nn1)CCN(Cc1nc(Cc3ccccc3)no1)C2
The INHIBITION of the first is higher: 18.9% for the first, -112% for the second.

Compared with `O=C(C1CCCO1)N1CCCn2c(nnc2Cn2ccnc2)C1` (configuration not stated), `CC(=O)NCc1noc2c1CN(Cc1cnn(C)c1)CC2` is higher in INHIBITION: -12.4% for the first, 46.7% for the second.

First: CC(C)n1cc(S(=O)(=O)N2CCCCCC2)cn1
Second: CNc1cncc(C2CCN(S(C)(=O)=O)CC2)n1
The INHIBITION of the first is higher: 33.3% for the first, 12.8% for the second.

First: c1ccc(CCc2n[nH]c(C3CCC3)n2)cc1
Second: CC(=O)N1CCCC1c1nccnc1NCc1cccnc1 (configuration not stated)
The INHIBITION of the first is lower: -31.9% for the first, -9.51% for the second.

First: COc1ccc(NCC2(O)CCNCC2)cc1OC
Second: CNC(=O)CCc1cc(C)nc(C2CCN(c3cnccn3)CC2)c1
The INHIBITION of the first is higher: 62.7% for the first, 34.65% for the second.

First: Cc1nc2c(c(NCCCN3CCOCC3)n1)CCN(C)C2
Second: Cc1nc2c(c(NCCN3CCOCC3)n1)CCN(C)C2
The INHIBITION of the first is higher: 59.7% for the first, 7.55% for the second.

Going from `CC(C)Cc1nc(CN2CCOC(Cn3cncn3)C2)no1` (configuration not stated) to `CCN(CC1CCOC1)C(=O)c1cnc2onc(C)c2c1` (configuration not stated), the INHIBITION rises from 15.3% to 34.15%.

Going from `Cc1nccc(N2CCCC2CCNS(C)(=O)=O)n1` (configuration not stated) to `CCS(=O)(=O)NCC1CCN(c2cnccn2)CC1`, the INHIBITION rises from 10.9% to 40%.

Going from `O=S(=O)(NCC1CCN(c2cnccn2)CC1)c1cccs1` to `c1cncc(OCc2noc3c2CN(Cc2cccs2)CC3)c1`, the INHIBITION falls from 25.1% to -26.5%.

First: O=C(c1cc[nH]n1)N1CCc2onc(COc3cccnc3)c2C1
Second: O=C(c1ccc[nH]1)N1CCc2onc(COc3cccnc3)c2C1
The INHIBITION of the first is higher: 67.2% for the first, 21.8% for the second.

First: CC(=O)NCc1nn(C)c2c1CN(Cc1ccsc1)C2
Second: CC(=O)N(C)Cc1nn(C)c2c1CN(Cc1ccsc1)C2
The INHIBITION of the first is higher: 69.7% for the first, -37.9% for the second.

Going from `CC(=O)NCc1noc2c1CN(Cc1cccs1)CC2` to `c1cncc(OCc2noc3c2CN(Cc2ccsc2)CC3)c1`, the INHIBITION rises from 6.83% to 56.1%.

Going from `c1cncc(OCc2noc3c2CN(Cc2ccoc2)CC3)c1` to `Cn1nc(Cn2cccc2)c2c1CN(Cc1ccsc1)C2`, the INHIBITION falls from -3.95% to -5.08%.

Going from `CCCC(NC(=O)c1ccccc1Br)c1nnn[nH]1` (configuration not stated) to `CC(C)(C)C(=O)NCCn1ccc(-c2ccncc2)n1`, the INHIBITION falls from 43.1% to 11.9%.

First: CC(C)N(C(=O)CCc1cccc(F)c1)C1CCOCC1
Second: O=C(CC1CCCC1)NCCn1ccc(-c2ccncc2)n1
The INHIBITION of the first is lower: -6.34% for the first, 36.3% for the second.

Going from `CN1CCN(C(=O)c2nc3c(s2)CCCN3C(=O)C2CC2)CC1` to `O=C(NCCn1ccc(-c2ccncc2)n1)C1CC1`, the INHIBITION rises from 37.9% to 52.6%.

Work on `CC(C)(C)CC(=O)NCCn1ccc(-c2ccncc2)n1` yielded an INHIBITION of -4.99%.
